# From PubChem BioAssay AID624483 (NMMLSC, 2012)
# The whole screen tested about 360,000 compounds, of which about 11,000 (3.1%) were called active. Not shown: some 2% with an inconclusive outcome. Rule as the data show it: active = fluorescence intensity above about 16000; inconclusive = no clear call, values can overlap the other calls; inactive = below that. The entries come from a sample that favours actives as a whole.
# Assay: compound fluorescence in toxin protease inhibitor counterscreen, primary screen, artefact control for toxin protease inhibitor project, biochemical, multiplex microsphere, HTS (AID 624483)
# Conditions: compound autofluorescence counterscreen, microsphere flow cytometry; stronger effect = higher value
row,Compound,fluorescence intensity
1,CCOc1ccc(S(=O)(=O)Nc2nc3cc(OC)ccc3s2)cc1,20400 (active)
2,CC1(Oc2ccc(Cl)cc2)CCN(Cc2csc3ccccc23)C1 (configuration not stated),3910 (inactive)
3,O=c1c2ccccc2nc(CBr)n1-c1ccc(Cl)cc1,3850 (inactive)
4,CC1Oc2ccccc2N(Cc2cccnc2)C1=O (configuration not stated),22000 (active)
5,O=C(/C=C/[C@H]1O[C@@H](n2cnc3c(NC(=O)c4ccccc4)ncnc32)[C@H](O)[C@@H]1O)NCc1ccccc1,6020 (inactive)
6,COc1ccc(C(=O)N2CCCCC2c2cc(C(=O)Nc3ccccc3)no2)cc1 (configuration not stated),3670 (inactive)
7,CCc1nc2ccc(C(=O)N3CCN(S(=O)(=O)CC)CC3)cn2c1N(C=O)CCC(C)C,3570 (inactive)
8,CCn1c2ccccc2c2cc(NC(=S)N3CCOCC3)ccc21,2580 (inactive)
9,COc1ccc(C(=O)CC2C(=O)N(C)C(=O)N(C)C2=O)cc1,3490 (inactive)
10,OCCN1CCN(c2ncnc3c2ncn3[C@H]2CN(Cc3ccco3)C[C@@H](CO)O2)CC1,2940 (inactive)
11,CCOc1ncccc1C(=O)N(C)CC(=O)Nc1ccc(F)cc1,2630 (inactive)
12,Nn1c(Cc2cccc3ccccc23)nnc1SCC(=O)N1CC(=O)Nc2ccccc21,3230 (inactive)
13,O=C(NCCCN1CCCCC1)C1CC(=O)N(CCc2ccccc2)C1 (configuration not stated),5320 (inactive)
14,COc1ccc(CCNC(=O)COC(=O)/C=C/c2cccs2)cc1OC,3190 (inactive)
15,Oc1c(Cl)cc(Cl)cc1/C=N/c1ncn[nH]1,4010 (inactive)
16,Cc1ccc(-c2noc(CSc3nnc(-c4ccncc4)n3-c3ccc(F)cc3)n2)cc1,21100 (active)
17,COc1cccc(CSc2nc3nc(C)cc(C)n3n2)c1,3360 (inactive)
18,Cn1c(Cc2cccs2)nnc1SCC(=O)Nc1ccccc1,5420 (inactive)
19,CC1(C(=O)Nc2cccc3c2CCCC3)CCN1C(=O)C1(c2ccccc2)CC1 (configuration not stated),3760 (inactive)
20,O=C(COc1ccc(Cl)cc1Cl)NCCCNC(=O)c1cnccn1,3160 (inactive)
21,Cc1ccc(NC(=O)NC2CCCCC2)cc1S(=O)(=O)N1CCOCC1,3370 (inactive)
22,N#Cc1ccccc1NC(=O)c1ccc2c(c1)OCO2,3490 (inactive)
23,Oc1cc2c(cc1CN1CCN(c3ccccc3)CC1)OCO2,5830 (inactive)
24,O=[N+]([O-])c1ccccc1/C=N/n1c(COc2ccccc2)n[nH]c1=S,22400 (active)
25,Cc1ccc(-c2noc(CSc3nnc(-c4cccs4)n3C)n2)cc1,9700 (inactive)

row,Compound,fluorescence intensity
1,O=C1CCCC(O)=C1N=Nc1ccc2ncsc2c1,2580 (inactive)
2,CCOC(=O)CN1CCC(c2ccccc2)CC1,2610 (inactive)
3,COc1cnc(SCc2ccc(Cl)c(Cl)c2)nc1Cl,20800 (active)
4,Cc1ccc(NC(=O)C(=O)NCc2ccco2)c(C)c1,4600 (inactive)
5,O=c1[nH]c(=O)n(CCc2ccc(F)cc2)c(O)c1/C=N/N1CCCCC1,3680 (inactive)
6,Nc1nnc(SCC(=O)Nc2ccc3nc(SCC(=O)Nc4ccccc4)sc3c2)s1,2450 (inactive)
7,Cc1ccc(N2C(=O)CC(Nc3cccc4ccccc34)C2=O)cc1 (configuration not stated),3720 (inactive)
8,CC(=O)Nc1cncc(-c2ccccc2CO)n1,3670 (inactive)
9,COCCNC(=O)C1(C)CCCN(Cc2cccc(F)c2)C1 (configuration not stated),2750 (inactive)
10,CC1(C(=O)NS(=O)(=O)c2ccccc2Cl)CCN1C(=O)c1cccc(F)c1 (configuration not stated),2940 (inactive)
11,O=C(NCc1cccc(C(F)(F)F)c1)c1ccc2sc(COCCO)nc2c1,3760 (inactive)
12,CCCS(=O)(=O)Nc1c(C(=O)O)[nH]c2ccccc12,10100 (inactive)
13,CC(=O)c1cccc(NC(=O)c2cc(C)nn2-c2ccccc2)c1,3940 (inactive)
14,COc1cncc(-c2cnc3sc(NCCc4ccccn4)nn23)c1,3330 (inactive)
15,c1cc(-c2ccc3[nH]ccc3c2)n2ccnc2c1,3500 (inactive)
16,CC(C)C[C@@H](N)c1nnc(SCC(=O)c2ccc(Cl)cc2)o1,9640 (inactive)
17,CCOc1ccc(-c2nnn(CC(=O)N3CCN(c4ccc(OC)cc4)CC3)n2)cc1OCC,4250 (inactive)
18,O=C(NCC(c1cccs1)N1CCOCC1)c1cc(-c2ccccn2)nc2ccccc12 (configuration not stated),4740 (inactive)
19,COc1ccc(-n2c(SCC(=O)NCc3cccs3)nnc2-c2ccoc2C)cc1,3110 (inactive)
20,O=C1CCCN1CCCNc1ncnc2c1[nH]c1ccccc12,23000 (active)
21,O=c1c2ccccc2nnn1CSc1nnnn1-c1ccccc1,16800 (active)
22,CC1CCN(S(=O)(=O)c2ccc(S(=O)(=O)NCc3cccnc3)cc2)CC1,4180 (inactive)
23,CCCCOc1ccc(Cl)cc1CSc1nncn1N,20700 (active)
24,COC(=O)c1ccc(NC(=O)CSc2nnc(C3CC3)n2C)cc1,5470 (inactive)
25,COc1ccc(NC(=O)c2oc3ccc(S(=O)(=O)N4CCOCC4)cc3c2C)cc1,4190 (inactive)

row,Compound,fluorescence intensity
1,Cc1ccc(CCNC(=O)C2CCN(S(=O)(=O)N3CCCC3)CC2)cc1,9470 (inactive)
2,CCc1cc(Br)ccc1NC(=O)C1CCCO1 (configuration not stated),10900 (inactive)
3,CC(=O)c1c(O)n(C2CCCCCC2)c(=O)[nH]c1=O,2970 (inactive)
4,C[C@H](NC(=O)CC[C@H]1O[C@@H](n2ccc(=O)[nH]c2=O)[C@H](O)[C@@H]1O)c1cccc2ccccc12,5050 (inactive)
5,CCOC(=O)C1=C(CN2CCc3ccccc32)NC(=O)NC1c1ccc(Cl)cc1 (configuration not stated),23500 (active)
6,O=C(C1CC(=O)N(C2CCCCC2)C1)N1CCN(c2ccccc2)CC1 (configuration not stated),5000 (inactive)
7,CCc1ccc([C@@H]2CC(=O)[C@@H]3CN(S(=O)(=O)c4ccc(C)cc4)[C@H](c4ccc(Cl)cc4)C[C@@H]3N2S(=O)(=O)c2ccc(C)cc2)cc1,6290 (inactive)
8,Cc1cc2oc(=O)cc(CN(C)Cc3ccccc3)c2cc1Cl,6000 (inactive)
9,OC(c1nc2ccc(F)cc2[nH]1)C(O)c1nc2ccc(F)cc2[nH]1 (configuration not stated),3790 (inactive)
10,CCc1nc2c(OCc3ccc(C(F)(F)F)cc3)cccn2c1N(C)C(=O)CC(C)C,3820 (inactive)
11,Cc1ccc(S(=O)(=O)N2CCN(C)CC2)cc1C(=O)NC1CCCCC1,4410 (inactive)
12,COc1ccc(CCC(C)N2CCc3ccccc3C2)cc1 (configuration not stated),3950 (inactive)
13,COc1cccc(CNC(=O)c2cccnc2Sc2ccc(Cl)cc2)c1,5920 (inactive)
14,CCCCSc1[nH]c(=O)c(C(=O)OCC)cc1C#N,23400 (active)
15,C/C(=N\NS(=O)(=O)c1ccccc1)c1c(O)cc(C)oc1=O,5910 (inactive)
16,CCCCCCSc1nsc(N)n1,6410 (inactive)
17,Cn1sc(=O)c2cc(S(=O)(=O)NC3CC3)ccc21,3800 (inactive)
18,Cc1ccc(N(Cc2cc(=O)[nH]c3ccccc23)C(=O)CCl)cc1,3750 (inactive)
19,O=c1c([N+](=O)[O-])cc(C(F)(F)F)cn1Cc1cccc(Cl)c1,22600 (active)
20,O=C(Nc1ccccc1N1CCN(C(=O)c2ccccc2)CC1)c1ccc2c(c1)OCO2,23400 (active)
21,O=C1Nc2c(Br)cc(Br)cc2C1(O)N1CCOCC1 (configuration not stated),4310 (inactive)
22,Cc1c(C)c2c(OCC(=O)N[C@@H](C(=O)O)c3ccccc3)cc3c(c2oc1=O)CCC(C)(C)O3,6410 (inactive)
23,Cc1cc(Cl)ccc1NNC(=O)c1snnc1C,3890 (inactive)
24,CC(=O)Nc1cc(C(=O)O)ccc1S(=O)(=O)c1ccc(Cl)cc1,22400 (active)
25,O=C(c1c(F)cccc1F)N1CCN(S(=O)(=O)c2ccc3c(c2)OCCO3)CC1,4100 (inactive)

row,Compound,fluorescence intensity
1,O=C1c2ccccc2-c2ncnc3c(N4CCOCC4)cc(N4CCOCC4)c1c23,4380 (inactive)
2,CC(=O)NC(c1ccccc1)c1nc(-c2cccc(C(C)C)c2)cs1 (configuration not stated),3400 (inactive)
3,Cc1ccc(S(=O)(=O)N2CCN(C(=O)Cn3c(=O)cnc4ccccc43)CC2)c(C)c1,5660 (inactive)
4,O=C(OCCN1C(=O)c2ccccc2C1=O)Oc1ccccc1,4060 (inactive)
5,Cc1ccsc1-c1cc(C(=O)O)c2c(ccc3ccccc32)n1,3620 (inactive)
6,COCc1nc2ccccc2n1Cc1ccccc1Br,20400 (active)
7,O=C(CN1CCSCC1)N/N=C/c1ccc(F)cc1,19800 (active)
8,O=C(CSc1nc2ccccc2o1)N1CCN(c2ccccc2)CC1,2560 (inactive)
9,CCOc1ccc(-c2n[nH]c(=S)n2/N=C/c2cc3c(cc2[N+](=O)[O-])OCO3)cc1,7340 (inactive)
10,CCCCC(=O)Nc1ccc(C(=O)NCCCn2ccnc2)cc1,10500 (inactive)
11,CCCCNC(=O)C[C@@H]1C[C@@]2(C(=O)OCC)CCC=C2N(Cc2cccc3ccccc23)C1=O,5990 (inactive)
12,COc1ccccc1C1C(C(N)=O)=C(C)Nc2nc(CCCO)nn21 (configuration not stated),3450 (inactive)
13,Cc1nn(-c2ccccc2)c2[nH]c(C(F)(F)F)cc(=O)c12,4600 (inactive)
14,COc1ccc(C(=O)NCc2ccccc2C)cc1S(=O)(=O)NC1CCCC1,3480 (inactive)
15,CS(=O)(=O)N(CC(=O)Nc1ccc(F)cc1)C1CCCCC1,3860 (inactive)
16,CCOc1cc(C)c(S(=O)(=O)NCc2ccccn2)cc1C,3700 (inactive)
17,CCOC(=O)Cc1ncccc1C(=O)Nc1ccc(OC)cc1,3720 (inactive)
18,CC(=O)Nc1cc(-c2ccccc2N(C)C)cn2c(-c3ccc(F)c(Cl)c3)cnc12,3420 (inactive)
19,COc1ccc(CN(Cc2ccco2)S(=O)(=O)c2ccc(S(=O)(=O)N3CCCC3)cc2)cc1,23600 (active)
20,CC(C)C[C@@H]1Cc2[nH][nH]c(=O)c2[C@H](CCc2ccccc2)O1,4470 (inactive)
21,O=C(CCCn1c(SCC(=O)c2ccccc2)nc2ccccc2c1=O)NCC1CCCO1 (configuration not stated),23800 (active)
22,Cc1cc(NC(=O)c2cnn3cccnc23)n(-c2ccccc2)n1,19500 (active)
